Assay results from PubChem BioAssay.

Each molecule was assayed against Alpha-bungarotoxin (Bungarus multicinctus) (UniProt P60615) (assay: alpha-bungarotoxin binders on microarray, profiling panel, artefact control for SMM control protein annotation, biochemical, small-molecule microarray, Alexa647 label, 635/667 nm fluorescence (AID 1117)). Details: alpha-BTX-A647 binding fluorescence, higher = more signal.
Chain of Alpha-bungarotoxin (Bungarus multicinctus) (P60615 whole entry, looked up): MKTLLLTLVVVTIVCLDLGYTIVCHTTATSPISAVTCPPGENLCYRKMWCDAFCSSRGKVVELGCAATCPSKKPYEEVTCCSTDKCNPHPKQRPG

SMILES	composite z-score
C=C(COC)/C(=C/C[C@@H](OC(C)=O)c1ccc(OCCO)cc1)c1cnc2ccccc2c1	1.63
CN(C)CCCCCCNC(=O)[C@@H]1C[C@@H]2C(=O)N[C@@H](Cc3ccccc3)C(=O)N2[C@@H]1c1ccc(O)cc1	2.47
Cc1nc2cc(Br)ccc2c(=O)o1	0.206
COCCOC(=O)N1C(=O)[C@@]2(c3ccccc31)[C@H](c1ccc(O)cc1)N1[C@H](c3ccccc3)[C@H](c3ccccc3)OC(=O)[C@H]1[C@@H]2C(=O)Nc1nc2ccccc2s1	1.87
COCC(=C=CC[C@@H](O)c1cccc(OCCO)c1)C[C@@H](O)c1ccccn1	0.216
